The full ranking holds about 33,000 sequences; the median of “E-score (-0.5 to 0.5)” is about -0.035, and the highest 2% start at about 0.35. The full list was thinned out, with the highest values kept by preference.

The target of this test is T1, Pdr3 (UniProt P33200).
T1 sequence: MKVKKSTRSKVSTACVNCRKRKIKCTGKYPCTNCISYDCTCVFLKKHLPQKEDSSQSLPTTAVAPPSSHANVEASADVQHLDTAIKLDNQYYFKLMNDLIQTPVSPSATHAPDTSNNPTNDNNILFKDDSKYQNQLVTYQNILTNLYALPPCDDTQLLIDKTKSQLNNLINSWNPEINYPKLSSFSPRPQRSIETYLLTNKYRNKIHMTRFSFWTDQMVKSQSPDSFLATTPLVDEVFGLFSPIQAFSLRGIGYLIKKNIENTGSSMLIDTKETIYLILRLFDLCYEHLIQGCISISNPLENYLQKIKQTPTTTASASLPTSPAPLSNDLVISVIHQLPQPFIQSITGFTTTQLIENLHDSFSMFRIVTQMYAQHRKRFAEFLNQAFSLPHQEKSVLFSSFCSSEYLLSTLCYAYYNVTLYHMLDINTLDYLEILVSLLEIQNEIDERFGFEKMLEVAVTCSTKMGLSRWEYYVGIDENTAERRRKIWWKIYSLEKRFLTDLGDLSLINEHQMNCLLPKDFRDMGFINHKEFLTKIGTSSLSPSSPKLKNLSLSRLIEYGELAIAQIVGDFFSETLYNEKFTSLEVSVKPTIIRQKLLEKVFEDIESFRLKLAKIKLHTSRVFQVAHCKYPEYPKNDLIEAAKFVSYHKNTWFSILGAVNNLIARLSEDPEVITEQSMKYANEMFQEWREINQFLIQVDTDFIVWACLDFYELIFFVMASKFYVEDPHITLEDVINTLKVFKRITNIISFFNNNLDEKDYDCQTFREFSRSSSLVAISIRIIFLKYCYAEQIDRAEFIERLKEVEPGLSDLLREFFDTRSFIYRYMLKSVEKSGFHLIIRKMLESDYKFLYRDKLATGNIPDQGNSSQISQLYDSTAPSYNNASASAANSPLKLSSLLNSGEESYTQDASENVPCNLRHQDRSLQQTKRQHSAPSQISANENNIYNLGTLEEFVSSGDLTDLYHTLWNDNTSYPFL
Briefly: PBM E-score (8-mer binding enrichment) (E-score (-0.5 to 0.5)); higher = stronger / more preferred TF binding. The conditions noted are these: protein concentration: 200 nM; construct: GST-full length. Summed up:
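Detection of bound protein used fluorescent anti-GST, with scans normalised by masliner. The proteins were GST-tagged yeast transcription factors applied at about 100-200 nM to universal all-10-mer Agilent arrays made double-stranded by primer extension. Each ungapped eight-base word, pooled with its reverse complement, was scored with an E-score from the Universal PBM Analysis Suite.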
For AGTTCTGG, the “PBM E-score” value was found to be -0.0246.

Regarding ACGGCACA, the “PBM E-score” value is -0.0224.

As to GGGAAGAA, the “PBM E-score” value is -0.0436.

Regarding AGGAAAAG, the “PBM E-score” value worked out at 0.0387.

Regarding CCCGGAGG, the “PBM E-score” value stood at 0.165.

Take CACCCGGG: the “PBM E-score” value was 0.398.

Take AAAACTTC: the “PBM E-score” value was -0.029.

In the case of CCGATTCG, the “PBM E-score” value is 0.25.

Turning to CCCAACCG, the “PBM E-score” value is 0.00518.

As for CCGGGAGG, the “PBM E-score” value was 0.334.

Take GTCTAGGA: the “PBM E-score” value was -0.256.

As for ACGCGGAA, the “PBM E-score” value turned out to be 0.407.

Regarding ACGGACCT, the “PBM E-score” value is 0.275.

Take AACGCATC: the “PBM E-score” value worked out at -0.139.

For CGCCGAGA, the “PBM E-score” value was 0.228.

As to CCACGGAA, the “PBM E-score” value was 0.484.

In the case of AGCGACGG, the “PBM E-score” value came to 0.258.

Turning to CCCTCGGC, the “PBM E-score” value was 0.173.

For the sequence ATCCGTTG, the “PBM E-score” value is 0.376.

Regarding ACAGTGGT, the “PBM E-score” value worked out at -0.156.

In the case of ATAACGGG, the “PBM E-score” value came out at 0.0143.

In the case of ACGTCAAG, the “PBM E-score” value is -0.311.

ACTCCCGG: the “PBM E-score” value amounted to 0.356.

Regarding AGCCGGTA, the “PBM E-score” value was 0.199.

For the sequence AGGAAGCA, the “PBM E-score” value is -0.16.

For CTGGTTCC, the “PBM E-score” value is 0.264.

With AGTTGACG, the “PBM E-score” value is -0.0734.

Consider CAACCGCA, for which the “PBM E-score” value came out at 0.0919.

Turning to CGGGACAG, the “PBM E-score” value amounted to 0.359.

AATCTCTG: the “PBM E-score” value was -0.185.

AACTCGGA: the “PBM E-score” value is 0.296.

In the case of CACCGCTC, the “PBM E-score” value was 0.0532.

As to CGCCGGTA, the “PBM E-score” value was 0.13.

Take AAGGTCAG: the “PBM E-score” value is -0.201.

Consider CGGTGTAC, for which the “PBM E-score” value was -0.0705.

Consider CTACAAAG, for which the “PBM E-score” value worked out at -0.116.

For the sequence AATCCGGC, the “PBM E-score” value turned out to be 0.302.

As to GCCGGGCA, the “PBM E-score” value turned out to be 0.282.

As for CCACGGGG, the “PBM E-score” value is 0.335.

As for AGTCCGCA, the “PBM E-score” value is 0.203.

As to AGGCAGGA, the “PBM E-score” value was -0.149.

For AACCCGGG, the “PBM E-score” value came out at 0.424.

On to CATCTCCG, for which the “PBM E-score” value was found to be 0.377.

For ACCCGGAA, the “PBM E-score” value was found to be 0.456.

Take AGGCAGGG: the “PBM E-score” value came out at -0.153.

For the sequence AGAGTAAC, the “PBM E-score” value amounted to 0.0157.

As to CCAACGGA, the “PBM E-score” value is 0.362.

In the case of ACAATTTG, the “PBM E-score” value is -0.117.

With TGGATCCA, the “PBM E-score” value came to 0.096.

For the sequence AATTCCCG, the “PBM E-score” value is 0.298.

On to AAGAGTTC, for which the “PBM E-score” value was -0.178.

As to CGATAGCG, the “PBM E-score” value was determined as 0.0636.

For the sequence CGAGTCGC, the “PBM E-score” value is -0.0735.

Turning to CGAGGTAA, the “PBM E-score” value was 0.0804.

As for AGGGTTAT, the “PBM E-score” value stood at -0.0536.

As for AAGATTGG, the “PBM E-score” value amounted to 0.014.

As to CACCAAAA, the “PBM E-score” value was determined as -0.054.

As for ATTGCGGA, the “PBM E-score” value is 0.328.

For CCGGACCG, the “PBM E-score” value was found to be 0.378.

In the case of ATCGGACC, the “PBM E-score” value is 0.313.

Regarding AGCGCCCT, the “PBM E-score” value came to 0.0102.

With GGCCGGTA, the “PBM E-score” value is 0.274.

For ATGCGCGC, the “PBM E-score” value is 0.275.

ACAACACG: the “PBM E-score” value came out at 0.0551.

For ACTTGCAG, the “PBM E-score” value was -0.177.

With AAGCGCGT, the “PBM E-score” value was determined as -0.113.

As for CACGTGGA, the “PBM E-score” value came out at -0.0333.

On to CAGCTCTA, for which the “PBM E-score” value amounted to -0.128.

Turning to AGTGGCGC, the “PBM E-score” value was 0.153.

For AAATCGGA, the “PBM E-score” value came to 0.326.

Turning to ACTTGGTG, the “PBM E-score” value is -0.141.

Regarding ATCCCGGA, the “PBM E-score” value amounted to 0.417.

As for GATTCGGA, the “PBM E-score” value is 0.29.

As for GGTCCGCA, the “PBM E-score” value was determined as 0.28.

Take ATATTCCA: the “PBM E-score” value is 0.128.

For the sequence GATCCCAA, the “PBM E-score” value stood at 0.0388.

Consider GAGGAAGA, for which the “PBM E-score” value was determined as 0.0527.

On to AGCATTCA, for which the “PBM E-score” value was -0.0565.

For CGGCGGAC, the “PBM E-score” value is 0.289.

In the case of GGGGCGTA, the “PBM E-score” value is -0.114.

On to CGCGCGGA, for which the “PBM E-score” value came to 0.383.

Regarding ACCTCGGC, the “PBM E-score” value was 0.307.

Regarding CCGGTCGA, the “PBM E-score” value worked out at 0.167.

As for ACTTCCGA, the “PBM E-score” value turned out to be 0.355.

Consider ACGGAAAT, for which the “PBM E-score” value is 0.452.

In the case of ACTCGGAA, the “PBM E-score” value turned out to be 0.427.

Values taken from the supplement of paper PMC3334620.
